Results from the supplement of paper PMC12067926.

How the values were obtained:
Test in all cases: relative growth (AUC of 72 h growth curve relative to DMSO control, dAUC) (ratio); higher = more growth (less inhibition), active = hit call of the paper
Details in all cases: 20 µM;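 active = growth AUC significantly below the DMSO wells by Dunnett test; inactive = the rest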
[1] = system: Community 7
In short: (§1)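 Whole sediment communities and bacterial isolates from Icelandic stream sediments and Silwood Park soil were brought to carrying capacity in Luria–Bertani medium. They were then diluted 1:100 into 96-well plates with each chemical at 20 µM in 1% DMSO, and A600 was recorded every hour for 72 h. The area under each growth curve, integrated by spline, was averaged across three biological replicates. This figure, divided by the mean of the DMSO controls, gives relative growth (dAUC).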

[2] = system: Community 8
In short: as §1

[3] = system: Community 9
In short: as §1

[4] = system: Flavobacterium 1 (Flavobacterium glaciei)
In short: as §1

[5] = system: Flavobacterium 2 (Flavobacterium succinicans)
In short: as §1

[6] = system: Hymenobacter 1 (Hymenobacter glaciei)
In short: as §1

[7] = system: Microbacterium 1 (Microbacterium arborescens)
In short: as §1

[8] = system: Neobacillus 1 (Neobacillus soli)
In short: as §1

[9] = system: Oryzobacter 1 (Oryzobacter terrae)
In short: as §1

[10] = system: Paenibacillus 1 (Paenibacillus castaneae)
In short: as §1

[11] = system: Prolinoborus 1 (Prolinoborus fasciculus)
In short: as §1

[12] = system: Pseudomonas 1 (Pseudomonas baetica)
In short: as §1

[13] = system: Pseudomonas 2 (Pseudomonas vancouverensis)
In short: as §1

[14] = system: Pseudomonas 3 (Pseudomonas mandelii)
In short: as §1

[15] = system: Pseudomonas 4 (Pseudomonas peli)
In short: as §1

[16] = system: Pseudomonas 5 (Pseudomonas baetica)
In short: as §1

[17] = system: Pseudomonas 6 (Pseudomonas sp.)
In short: as §1

[18] = system: Rhizobium 1 (Rhizobium herbae)
In short: as §1

[19] = system: Serratia 1 (Serratia sp. 2015-2462-01)
In short: as §1

[20] = system: Sphingomonas 2 (Sphingomonas sp.)
In short: as §1

Measured: relative growth

CNC(=O)/C=C(\C)OP(=O)(OC)OC
inactive: [1] 1.14 | [2] 0.954 | [3] 0.956 | [4] 0.897 | [5] 0.954 | [6] 0.933 | [7] 0.986 | [8] 0.937 | [9] 1.11 | [10] 0.944 | [11] 0.971 | [12] 1.05 | [13] 0.988 | [14] 1.03 | [15] 0.964 | [16] 0.96 | [17] 0.989 | [18] 1.09 | [19] 0.937 | [20] 0.926

C#CCOc1ccc(CCNC(=O)C(OCC#C)c2ccc(Cl)cc2)cc1OC (stereo not given)
inactive: [1] 1 | [2] 1.05 | [3] 0.995 | [4] 0.963 | [5] 0.928 | [6] 1.04 | [7] 1.02 | [8] 0.98 | [9] 1.02 | [10] 0.851 | [11] 0.958 | [12] 0.979 | [13] 0.988 | [14] 1.02 | [15] 0.992 | [16] 0.985 | [17] 1.07 | [18] 1.06 | [19] 0.968 | [20] 1.13

CCCN(CCC)C(=O)SCc1ccccc1
inactive: [1] 1.01 | [2] 1.08 | [3] 1.03 | [4] 0.979 | [5] 0.952 | [6] 1.15 | [7] 1.05 | [8] 1.02 | [9] 1.08 | [10] 1.01 | [11] 1.01 | [12] 1.03 | [13] 1.05 | [14] 1.09 | [15] 0.979 | [16] 1.06 | [17] 1.13 | [18] 1.05 | [19] 0.998 | [20] 1.06

O=C(O)CNCP(=O)(O)O
inactive: [1] 1.06 | [2] 1.04 | [3] 1.04 | [4] 0.964 | [5] 1.02 | [6] 1.11 | [7] 1.05 | [8] 1.04 | [9] 1.02 | [10] 0.969 | [11] 0.991 | [12] 0.996 | [13] 0.994 | [14] 1.05 | [15] 0.979 | [16] 1 | [17] 1.1 | [18] 1.03 | [19] 1.01 | [20] 1.02

CCCSP(=O)(OCC)Oc1ccc(Br)cc1Cl (stereo not given)
1.27: [9]
inactive: [1] 1.01 | [2] 0.96 | [3] 0.866 | [4] 1.01 | [5] 0.919 | [6] 0.98 | [7] 1.01 | [8] 0.965 | [10] 0.925 | [11] 1.01 | [12] 1.12 | [13] 1.08 | [14] 1.1 | [15] 0.975 | [16] 1.01 | [17] 1.04 | [18] 0.931 | [19] 0.955 | [20] 1.09

N#Cc1cc(Br)c(O)c(Br)c1
active: [9] 0.742
inactive: [1] 1.07 | [2] 1.05 | [3] 1.08 | [4] 1.02 | [5] 0.951 | [6] 0.861 | [7] 1.05 | [8] 0.842 | [10] 1.16 | [11] 0.996 | [12] 1.06 | [13] 1.02 | [14] 1.09 | [15] 0.964 | [16] 1.05 | [17] 1.12 | [18] 0.751 | [19] 0.998 | [20] 1.06

CCOC(=O)OC1=C(c2cc(C)ccc2C)C(=O)N[C@]12CC[C@@H](OC)CC2
inactive: [1] 1.03 | [2] 0.995 | [3] 1.03 | [4] 1.08 | [5] 1.05 | [6] 0.987 | [7] 1.01 | [8] 1.09 | [9] 1.05 | [10] 1.01 | [11] 1 | [12] 1.11 | [13] 0.998 | [14] 1.02 | [15] 1.02 | [16] 0.981 | [17] 1.09 | [18] 0.952 | [19] 0.987 | [20] 1.04

CC[C@H](C)C1O[C@]2(C=C[C@@H]1C)C[C@@H]1C[C@@H](C/C=C(\C)[C@@H](O[C@H]3C[C@H](OC)[C@@H](O[C@H]4C[C@H](OC)[C@H](NC)[C@H](C)O4)[C@H](C)O3)[C@@H](C)/C=C/C=C3\CO[C@@H]4[C@H](O)C(C)=C[C@@H](C(=O)O1)[C@]34O)O2 (stereo not given in full)
1.16: [16] | [19]
active: [3] 0.404 | [4] 0.0154 | [6] 0.356 | [9] 0.00218 | [10] 0.0061 | [11] 0.605 | [20] 0.373
inactive: [1] 0.976 | [2] 0.952 | [5] 0.832 | [7] 1.04 | [8] 0.894 | [12] 0.957 | [13] 0.971 | [14] 1.08 | [15] 0.98 | [17] 1.19 | [18] 0.8

CCCC(Cn1cncn1)c1ccc(Cl)cc1Cl (stereo not given)
inactive: [1] 0.902 | [2] 1.09 | [3] 1.12 | [4] 1.07 | [5] 0.966 | [6] 0.877 | [7] 0.99 | [8] 1.09 | [9] 1.05 | [10] 1.06 | [11] 0.988 | [12] 1.01 | [13] 0.994 | [14] 1.02 | [15] 1.07 | [16] 1.01 | [17] 0.993 | [18] 1.04 | [19] 0.994 | [20] 1.03

CCNC(=O)NC(=O)/C(C#N)=N/OC
inactive: [1] 1.13 | [2] 1.02 | [3] 0.993 | [4] 1.01 | [5] 0.994 | [6] 1.02 | [7] 0.986 | [8] 0.997 | [9] 0.977 | [10] 0.994 | [11] 0.954 | [12] 0.924 | [13] 0.96 | [14] 0.993 | [15] 0.981 | [16] 0.986 | [17] 1.03 | [18] 1.06 | [19] 1 | [20] 0.919

Cc1cc(C(F)(C(F)(F)F)C(F)(F)F)ccc1NC(=O)c1cccc(I)c1C(=O)NC(C)(C)CS(C)(=O)=O
1.19: [19]
active: [13] 0.842 | [20] 0.654
inactive: [1] 1.15 | [2] 1.07 | [3] 0.75 | [4] 0.818 | [5] 1.2 | [6] 0.857 | [7] 0.925 | [8] 1.09 | [9] 0.97 | [10] 1.02 | [11] 0.933 | [12] 0.728 | [14] 0.883 | [15] 1.13 | [16] 0.92 | [17] 0.776 | [18] 0.937

CC1(C)C(C=C(Cl)Cl)C1C(=O)OC(C#N)c1cccc(Oc2ccccc2)c1 (stereo not given)
inactive: [1] 0.963 | [2] 1.08 | [3] 1.12 | [4] 0.979 | [5] 1.05 | [6] 1.08 | [7] 1.03 | [8] 1.02 | [9] 1.07 | [10] 1 | [11] 0.983 | [12] 0.942 | [13] 1.06 | [14] 1.06 | [15] 1.04 | [16] 1.02 | [17] 1 | [18] 1.15 | [19] 1.01 | [20] 1.03

CC(C)OC(=O)Nc1cccc(Cl)c1
inactive: [1] 1.07 | [2] 1.01 | [3] 1.09 | [4] 0.971 | [5] 1.03 | [6] 1.09 | [7] 1.04 | [8] 1.09 | [9] 0.999 | [10] 1.12 | [11] 0.976 | [12] 0.905 | [13] 0.958 | [14] 1.04 | [15] 0.981 | [16] 0.991 | [17] 0.921 | [18] 0.876 | [19] 0.974 | [20] 0.926

CO/C=C(/C(=O)OC)c1ccccc1Oc1cc(Oc2ccccc2C#N)ncn1
inactive: [1] 0.834 | [2] 1.03 | [3] 1.04 | [4] 1.09 | [5] 0.99 | [6] 1.03 | [7] 0.975 | [8] 1.01 | [9] 1.13 | [10] 1.01 | [11] 0.973 | [12] 1.07 | [13] 1.02 | [14] 1.06 | [15] 1.03 | [16] 1.03 | [17] 1.08 | [18] 0.967 | [19] 0.967 | [20] 1.09

CC1(C)C(C(=O)OC(C#N)c2cccc(Oc3ccccc3)c2)C1(C)C (stereo not given)
inactive: [1] 1.09 | [2] 1.02 | [3] 1.05 | [4] 0.939 | [5] 0.946 | [6] 1.02 | [7] 1.03 | [8] 0.932 | [9] 1.14 | [10] 0.918 | [11] 0.893 | [12] 1.08 | [13] 1 | [14] 1.04 | [15] 0.948 | [16] 1.01 | [17] 1.01 | [18] 1.05 | [19] 1 | [20] 0.98

CON(C)C(=O)Nc1ccc(Cl)c(Cl)c1
inactive: [1] 1.01 | [2] 1.07 | [3] 1.03 | [4] 1.01 | [5] 0.923 | [6] 0.961 | [7] 1.05 | [8] 0.908 | [9] 1.04 | [10] 1 | [11] 0.886 | [12] 0.986 | [13] 0.949 | [14] 0.991 | [15] 0.982 | [16] 0.984 | [17] 1.02 | [18] 0.869 | [19] 0.978 | [20] 1.02
